Results filed as inconclusive are left out. A call without a number means that no potency is given here. Active and inactive are the calls of the source. The call rests on the fitted dose curve; in most records, active means well fitted curve in the direction sought with a large enough effect; inconclusive means small, poorly fitted or top-dose-only effect, or another doubt; inactive means no such curve, though single readings can be large; an effect the other way counts as inactive or inconclusive.
What was measured:
[1] = qHTS of pediatric cancer cell lines to identify multiple opportunities for drug repurposing: Primary screen for SJ-GBM2 cells (AID 1347091); conditions: SJ-GBM2 viability, CellTiter-Glo luminescence, 48 h; series mostly up to 46 µM; further: potency means the concentration at half of the fitted maximal effect
Procedure, shortened: (§1)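 Viability measured as metabolically active cells via CellTiter-Glo luminescence following 48 hours of compound exposure, 11-point dilutions in confirmatory testing. 500-1,000 cells/well plated 5 hours before dosing; controls were DMSO and 2.3 µM bortezomib.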

[2] = qHTS of pediatric cancer cell lines to identify multiple opportunities for drug repurposing: Primary screen for SK-N-MC cells (AID 1347093); conditions: SK-N-MC viability, CellTiter-Glo luminescence, 48 h; series mostly up to 46 µM; further: potency means the concentration at half of the fitted maximal effect
Procedure, shortened: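 Metabolically active cells were quantified by ATP-dependent luminescence (CellTiter-Glo, 15 min at room temperature) following 48 h treatment. Cells had been plated at 500-1,000 per well and settled for 5 h beforehand.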

[3] = qHTS of pediatric cancer cell lines to identify multiple opportunities for drug repurposing: Primary screen for TC32 cells (AID 1347089); conditions: TC32 Ewing sarcoma viability, CellTiter-Glo luminescence, 48 h; series mostly up to 45.8 µM; further: nearly all actives have a fitted effect of over 60% in size
Procedure, shortened: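 Luminescent CellTiter-Glo read-out of metabolically active TC32 cells after 48 h compound exposure. Primary: MIPE 11-point, 0.78 nM–46 µM; NPC 8-point, 0.59 nM–46 µM. Confirmatory: 11-point dilutions.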

[4] = qHTS of pediatric cancer cell lines to identify multiple opportunities for drug repurposing: Primary screen for A673 cells (AID 1347092); conditions: A673 Ewing sarcoma viability, CellTiter-Glo ATP luminescence, 48 h; series mostly up to 46 µM; further: nearly all actives have a fitted effect of over 45% in size; further: potency means the concentration at half of the fitted maximal effect
Procedure, shortened: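 A673 cells (500-1,000 cells/well in growth media) were pre-incubated 5 h at 37 degrees C, then exposed to compounds for 48 h. Viability was read as CellTiter-Glo luminescence; concentration-response curves came directly from the primary screen.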

[5] = qHTS of pediatric cancer cell lines to identify multiple opportunities for drug repurposing: Primary screen for NB-EBc1 cells (AID 1347095); conditions: NB-EBc1 neuroblastoma viability, CellTiter-Glo luminescence, 48 h; series mostly up to 46 µM; further: potency means the concentration at half of the fitted maximal effect
Procedure, shortened: (§2)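 Quantitative HTS format: each compound titrated (MIPE 11 points from 0.78 nM, NPC 8 points from 0.59 nM) onto cells plated 5 hours earlier. After 48 h at 37 degrees C, CellTiter-Glo luminescence was recorded.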

[6] = qHTS of pediatric cancer cell lines to identify multiple opportunities for drug repurposing: Primary screen for Saos-2 cells (AID 1347097); conditions: Saos-2 viability, CellTiter-Glo ATP luminescence, 48 h; series mostly up to 46 µM; further: nearly all actives have a fitted effect of over 40% in size; further: potency means the concentration at half of the fitted maximal effect
Procedure, shortened: as §2

[7] = qHTS of pediatric cancer cell lines to identify multiple opportunities for drug repurposing: Primary screen for SK-N-SH cells (AID 1347098); conditions: SK-N-SH viability, CellTiter-Glo luminescence, 48 h; series mostly up to 57 µM; further: nearly all actives have a fitted effect of over 65% in size; further: potency means the concentration at half of the fitted maximal effect
Procedure, shortened: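 Cells (500-1,000/well) rested 5 h, then received compounds for 48 h; metabolically active cells were measured by CellTiter-Glo luminescence. Final concentrations spanned up to 46 µM (MIPE, 11-point) or 0.59 nM-46 µM (NPC, 8-point) in primary screens, 11-point in follow-ups.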

[8] = qHTS of pediatric cancer cell lines to identify multiple opportunities for drug repurposing: Primary screen for DAOY cells (AID 1347090); conditions: DAOY medulloblastoma viability, CellTiter-Glo luminescence, 48 h; series mostly up to 46 µM; further: nearly all actives have a fitted effect of over 55% in size
Procedure, shortened: as §1

[9] = qHTS of pediatric cancer cell lines to identify multiple opportunities for drug repurposing: Primary screen for BT-37 cells (AID 1347094); conditions: BT-37 viability, CellTiter-Glo luminescence, 48 h; series mostly up to 57.3 µM; further: potency means the concentration at half of the fitted maximal effect
Procedure, shortened: as §2

[10] = qHTS of pediatric cancer cell lines to identify multiple opportunities for drug repurposing: Primary screen for U-2 OS cells (AID 1347096); conditions: U-2 OS viability, CellTiter-Glo luminescence, 48 h; series mostly up to 46 µM; further: nearly all actives have a fitted effect of over 50% in size; further: potency means the concentration at half of the fitted maximal effect
Procedure, shortened: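 Viability after 48 h compound treatment at 37C, 500-1,000 cells/well, read as ATP luminescence with CellTiter-Glo. Primary screens used 11-point (MIPE, 0.78 nM-46 µM) or 8-point (NPC, 0.59 nM-46 µM) final concentrations; follow-up screens used 11-point dilutions.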

SMILES | Potency [1] | Potency [2] | Potency [3] | Potency [4] | Potency [5] | Potency [6] | Potency [7] | Potency [8] | Potency [9] | Potency [10]
CNc1nc(-c2ccc3c(N)n[nH]c3c2)cc(N2C[C@@H](C(=O)NC3CCCCC3)CC[C@@H]2C)n1 | 23.5 µM (active) | 4.18 µM (active) |  |  |  |  |  |  |  | 
CC[C@@H]([C@H](C)O)n1ncn(-c2ccc(N3CCN(c4ccc(OCC5CO[C@@](Cn6cncn6)(c6ccc(F)cc6F)C5)cc4)CC3)cc2)c1=O (some centres undefined) |  | 16.6 µM (active) | inactive | 18.7 µM (active) | 20.9 µM (active) | 26.4 µM (active) | inactive |  |  | 
Cc1ccc2c(c1)c1c(n2CCc2ccc(C)nc2)CCN(C)C1 | inactive |  |  |  | inactive | inactive |  | inactive | inactive | inactive
COC1CCC(C(=O)c2ccc3nc4c(cc3c2)CCCO4)CC1 (centres undefined) | 18.7 µM (active) |  |  | 23.5 µM (active) |  |  |  | inactive |  | inactive
O=C(Nc1ncc(SCCN2CCCC2)s1)[C@]1(c2ccc(S(=O)(=O)C3CC3)cc2)C[C@@H]1C1CCCCC1 | 23.5 µM (active) | 20.9 µM (active) | inactive | 18.7 µM (active) | 26.4 µM (active) | 33.2 µM (active) | inactive |  | 30.6 µM (active) | 23.5 µM (active)
O=c1[nH]c(=O)n([C@H]2C[C@@H](O)[C@@H](CO)O2)cc1C(F)(F)F |  | 3.72 µM (active) |  |  | 18.7 µM (active) | inactive |  |  | 3.06 µM (active) | inactive
CCN1CCC(n2cc(CNc3cc(Cl)c4ncc(C#N)c(Nc5ccc(F)c(Cl)c5)c4c3)nn2)CC1 |  |  | inactive | 14.8 µM (active) | 23.5 µM (active) | 14.8 µM (active) |  |  | 24.3 µM (active) | inactive
Cc1cccc(Nc2nc(N[C@@H]3CCCC[C@H]3N)ncc2C(N)=O)c1 |  | 6.62 µM (active) | inactive | 18.7 µM (active) | inactive | 8.33 µM (active) | 27.1 µM (active) |  | 27.3 µM (active) | 
CCCCN(CCCC)CC(O)c1cc(Cl)cc2c1-c1ccc(Cl)cc1C2=Cc1ccc(Cl)cc1 (centres undefined) |  |  | inactive | inactive | inactive | inactive | inactive | inactive | inactive | inactive
CCCCCCOC(=O)N=C(N)c1ccc(NCc2nc3cc(C(=O)N(CCC(=O)OCC)c4ccccn4)ccc3n2C)cc1 | 18.7 µM (active) | 29.6 µM (active) |  | 14.8 µM (active) |  |  | inactive | inactive |  | inactive
C[C@@H]1CCO[C@H]2Cn3cc(C(=O)NCc4ccc(F)cc4F)c(=O)c(O)c3C(=O)N12 |  | inactive | inactive | inactive |  |  | inactive | inactive |  | 
O=[N+]([O-])c1ccc(Nc2ccccc2-c2ccccc2)c2nonc12 |  | 29.6 µM (active) | inactive |  | 23.5 µM (active) |  |  |  | inactive | inactive
